Results from article PMC7862700, “An all-to-all approach to the identification of sequence-specific readers for epigenetic DNA modifications on cytosine”.

What was measured:
Assay in all cases: DAPPL (digital affinity profiling via proximity ligation, sequencing); 10 mM Tris-HCl pH 7.5, 50 mM NaCl, 1 mM DTT, 4% glycerol, room temperature, 30 min; GST-TFs on glutathione beads, 16-mer random dsDNA library, 0.1% formaldehyde crosslink after washing; high values mean tight binding
FLI1 = biological target: T1, FLI1 (Homo sapiens, UniProt Q01543 1-452); conditions: protein: recombinant; tags: N-terminal GST; dsDNA, one strand shown
T1 sequence: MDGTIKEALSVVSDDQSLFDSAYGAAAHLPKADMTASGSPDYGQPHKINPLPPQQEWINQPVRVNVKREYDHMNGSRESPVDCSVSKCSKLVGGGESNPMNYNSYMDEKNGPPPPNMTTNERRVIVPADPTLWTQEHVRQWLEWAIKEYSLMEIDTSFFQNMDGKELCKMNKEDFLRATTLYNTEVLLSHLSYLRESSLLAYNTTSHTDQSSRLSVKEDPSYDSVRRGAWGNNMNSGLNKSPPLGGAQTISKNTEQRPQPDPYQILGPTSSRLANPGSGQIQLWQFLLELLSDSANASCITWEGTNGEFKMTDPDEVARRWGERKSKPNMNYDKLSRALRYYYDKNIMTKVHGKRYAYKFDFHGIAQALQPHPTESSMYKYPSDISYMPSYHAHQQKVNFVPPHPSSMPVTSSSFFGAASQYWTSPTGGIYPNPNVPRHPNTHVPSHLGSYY
Outline: (§1)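 Sequencing on an Illumina NextSeq500 followed washing, crosslinking with 0.1% formaldehyde, proximity ligation (BsaI/T4 ligase, 1 h, 37 °C) and PCR amplification of pools that had been incubated for 30 min at room temperature with 200 nmole of a random double-stranded 16-mer DNA library in Tris/NaCl/DTT/glycerol buffer. Each pool held DNA-barcoded human transcription factors, expressed in yeast as GST fusions and captured on glutathione beads, plus a tag-only sample. Binding signal is a hexamer's read frequency for a factor divided by its frequency in the tag-only sample.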

ELK1 = biological target: T2, ELK1 (Homo sapiens, UniProt P19419 1-428); conditions: protein: recombinant; tags: N-terminal GST; dsDNA, one strand shown
T2 sequence: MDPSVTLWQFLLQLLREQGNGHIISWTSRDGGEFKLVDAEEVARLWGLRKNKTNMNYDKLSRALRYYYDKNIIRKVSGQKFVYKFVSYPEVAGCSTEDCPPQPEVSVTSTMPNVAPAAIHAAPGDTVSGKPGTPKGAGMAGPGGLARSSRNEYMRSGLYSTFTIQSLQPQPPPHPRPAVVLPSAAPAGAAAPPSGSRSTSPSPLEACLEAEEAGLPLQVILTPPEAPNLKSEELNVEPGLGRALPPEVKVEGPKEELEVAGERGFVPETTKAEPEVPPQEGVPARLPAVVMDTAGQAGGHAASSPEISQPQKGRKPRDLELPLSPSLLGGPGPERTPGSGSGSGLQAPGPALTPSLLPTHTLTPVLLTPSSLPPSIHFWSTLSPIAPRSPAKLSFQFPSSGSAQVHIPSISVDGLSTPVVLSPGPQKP
Outline: as §1

GABPA = biological target: T3, GABPA (Homo sapiens, UniProt Q06546 1-454); conditions: protein: recombinant; tags: N-terminal GST; dsDNA, one strand shown
T3 sequence: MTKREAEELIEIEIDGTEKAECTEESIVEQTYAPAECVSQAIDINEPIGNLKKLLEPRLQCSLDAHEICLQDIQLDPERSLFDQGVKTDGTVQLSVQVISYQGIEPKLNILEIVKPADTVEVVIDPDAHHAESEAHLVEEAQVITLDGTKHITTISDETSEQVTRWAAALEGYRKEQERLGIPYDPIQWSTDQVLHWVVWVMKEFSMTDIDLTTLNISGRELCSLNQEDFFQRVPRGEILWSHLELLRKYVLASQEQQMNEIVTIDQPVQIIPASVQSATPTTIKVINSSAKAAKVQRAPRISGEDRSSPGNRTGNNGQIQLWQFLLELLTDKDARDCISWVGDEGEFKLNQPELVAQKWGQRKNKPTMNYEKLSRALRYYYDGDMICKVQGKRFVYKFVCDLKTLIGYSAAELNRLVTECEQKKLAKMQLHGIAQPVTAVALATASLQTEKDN
Outline: as §1

ERG = biological target: T4, ERG (Homo sapiens, UniProt P11308 1-479); conditions: protein: recombinant; tags: N-terminal GST; dsDNA, one strand shown
T4 sequence: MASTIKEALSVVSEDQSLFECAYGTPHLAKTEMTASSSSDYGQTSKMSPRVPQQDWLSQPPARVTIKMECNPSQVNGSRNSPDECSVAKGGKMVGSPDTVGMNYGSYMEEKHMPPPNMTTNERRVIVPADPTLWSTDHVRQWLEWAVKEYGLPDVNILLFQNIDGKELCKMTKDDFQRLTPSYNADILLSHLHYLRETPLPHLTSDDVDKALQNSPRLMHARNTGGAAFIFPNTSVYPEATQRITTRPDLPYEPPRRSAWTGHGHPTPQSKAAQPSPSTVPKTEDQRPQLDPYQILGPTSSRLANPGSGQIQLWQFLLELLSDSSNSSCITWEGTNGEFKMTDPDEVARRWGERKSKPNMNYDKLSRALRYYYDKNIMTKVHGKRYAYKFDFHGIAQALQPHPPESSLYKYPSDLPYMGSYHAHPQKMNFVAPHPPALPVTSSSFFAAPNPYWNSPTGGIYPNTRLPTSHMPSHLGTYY
Outline: as §1

ELF1 = ELF1 (Homo sapiens, UniProt P32519 1-619); conditions: protein: recombinant; tags: N-terminal GST; dsDNA, one strand shown
Outline: as §1

EHF = biological target: T5, EHF (Homo sapiens, UniProt Q9NZC4 1-300); conditions: protein: recombinant; tags: N-terminal GST; dsDNA, one strand shown
T5 sequence: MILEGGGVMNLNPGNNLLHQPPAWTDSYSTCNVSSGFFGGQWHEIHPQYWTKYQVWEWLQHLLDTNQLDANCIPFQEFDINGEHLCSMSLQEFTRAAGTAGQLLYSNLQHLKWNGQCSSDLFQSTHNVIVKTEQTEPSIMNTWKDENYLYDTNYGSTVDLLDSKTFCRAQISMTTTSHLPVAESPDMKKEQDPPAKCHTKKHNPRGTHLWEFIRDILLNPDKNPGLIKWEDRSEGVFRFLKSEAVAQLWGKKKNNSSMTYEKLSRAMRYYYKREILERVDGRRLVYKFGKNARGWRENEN
Outline: as §1

SPI1 = SPI1 (Homo sapiens, UniProt P17947 1-270); conditions: protein: recombinant; tags: N-terminal GST; dsDNA, one strand shown
Outline: as §1

SPIB = SPIB (Homo sapiens, UniProt Q01892 1-262); conditions: protein: recombinant; tags: N-terminal GST; dsDNA, one strand shown
Outline: as §1

ELK3 = biological target: T6, ELK3 (Homo sapiens, UniProt P41970 1-407); conditions: protein: recombinant; tags: N-terminal GST; dsDNA, one strand shown
T6 sequence: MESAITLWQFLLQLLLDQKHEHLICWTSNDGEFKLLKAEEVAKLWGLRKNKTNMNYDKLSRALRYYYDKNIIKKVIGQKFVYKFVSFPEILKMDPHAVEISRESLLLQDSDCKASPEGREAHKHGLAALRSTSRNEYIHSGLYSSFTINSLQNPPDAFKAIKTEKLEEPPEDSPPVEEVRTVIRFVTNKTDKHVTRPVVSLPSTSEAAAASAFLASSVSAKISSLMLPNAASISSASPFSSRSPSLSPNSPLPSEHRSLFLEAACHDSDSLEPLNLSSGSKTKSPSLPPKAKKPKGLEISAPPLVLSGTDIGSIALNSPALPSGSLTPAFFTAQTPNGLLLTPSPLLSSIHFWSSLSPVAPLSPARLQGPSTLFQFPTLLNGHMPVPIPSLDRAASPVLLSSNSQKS
Outline: as §1

FEV = biological target: T7, FEV (Homo sapiens, UniProt Q99581 1-238); conditions: protein: recombinant; tags: N-terminal GST; dsDNA, one strand shown
T7 sequence: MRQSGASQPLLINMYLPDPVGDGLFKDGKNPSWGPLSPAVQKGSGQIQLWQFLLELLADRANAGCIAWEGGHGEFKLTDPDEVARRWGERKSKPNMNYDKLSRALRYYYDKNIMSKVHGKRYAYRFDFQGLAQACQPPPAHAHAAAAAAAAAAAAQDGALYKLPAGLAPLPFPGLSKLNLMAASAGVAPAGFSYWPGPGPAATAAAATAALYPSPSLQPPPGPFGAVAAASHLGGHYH
Outline: as §1

ETV5 = ETV5 (Homo sapiens, UniProt P41161 1-510); conditions: protein: recombinant; tags: N-terminal GST; dsDNA, one strand shown
Outline: as §1

HSF1 = HSF1 (Homo sapiens, UniProt Q00613 1-529); conditions: protein: recombinant; tags: N-terminal GST; chain copies: 3; dsDNA, one strand shown
Outline: as §1

SPIC = biological target: T8, SPIC (Homo sapiens, UniProt Q8N5J4 1-248); conditions: protein: recombinant; tags: N-terminal GST; dsDNA, one strand shown
T8 sequence: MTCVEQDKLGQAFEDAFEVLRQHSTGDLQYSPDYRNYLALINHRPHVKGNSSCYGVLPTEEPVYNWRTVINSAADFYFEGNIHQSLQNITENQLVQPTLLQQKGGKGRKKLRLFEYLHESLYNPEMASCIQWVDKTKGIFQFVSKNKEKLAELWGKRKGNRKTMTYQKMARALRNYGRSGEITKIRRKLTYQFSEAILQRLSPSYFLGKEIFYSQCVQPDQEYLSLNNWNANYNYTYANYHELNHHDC
Outline: as §1

ELF4 = ELF4 (Homo sapiens, UniProt Q99607 1-663); conditions: protein: recombinant; tags: N-terminal GST; dsDNA, one strand shown
Outline: as §1

ELK4 = biological target: T9, ELK4 (Homo sapiens, UniProt P28324-2 1-405); conditions: protein: recombinant; tags: N-terminal GST; dsDNA, one strand shown
T9 sequence: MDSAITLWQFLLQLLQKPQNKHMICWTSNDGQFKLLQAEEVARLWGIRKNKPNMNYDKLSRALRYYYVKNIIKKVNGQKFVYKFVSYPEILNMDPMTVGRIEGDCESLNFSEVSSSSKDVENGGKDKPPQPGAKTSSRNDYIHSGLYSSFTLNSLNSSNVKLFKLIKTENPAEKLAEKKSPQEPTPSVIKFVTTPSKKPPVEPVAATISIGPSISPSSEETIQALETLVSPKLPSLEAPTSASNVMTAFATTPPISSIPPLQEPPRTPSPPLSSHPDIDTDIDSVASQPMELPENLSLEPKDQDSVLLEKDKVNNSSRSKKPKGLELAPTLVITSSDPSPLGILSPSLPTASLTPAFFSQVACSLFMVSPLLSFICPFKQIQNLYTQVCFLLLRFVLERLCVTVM
Outline: as §1

ETV2 = biological target: T10, ETV2 (Homo sapiens, UniProt O00321 1-342); conditions: protein: recombinant; tags: N-terminal GST; dsDNA, one strand shown
T10 sequence: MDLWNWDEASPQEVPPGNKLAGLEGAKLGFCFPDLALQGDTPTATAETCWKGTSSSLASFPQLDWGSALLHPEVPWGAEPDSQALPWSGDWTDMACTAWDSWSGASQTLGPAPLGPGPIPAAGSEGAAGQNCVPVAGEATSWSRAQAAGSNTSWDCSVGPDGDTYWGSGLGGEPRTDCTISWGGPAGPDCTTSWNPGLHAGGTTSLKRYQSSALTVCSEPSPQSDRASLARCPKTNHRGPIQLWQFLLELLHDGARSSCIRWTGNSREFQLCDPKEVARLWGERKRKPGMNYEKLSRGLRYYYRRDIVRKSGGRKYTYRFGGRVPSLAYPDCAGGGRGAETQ
Outline: as §1

ELF3 = biological target: T11, ELF3 (Homo sapiens, UniProt P78545 1-371); conditions: protein: recombinant; tags: N-terminal GST; dsDNA, one strand shown
T11 sequence: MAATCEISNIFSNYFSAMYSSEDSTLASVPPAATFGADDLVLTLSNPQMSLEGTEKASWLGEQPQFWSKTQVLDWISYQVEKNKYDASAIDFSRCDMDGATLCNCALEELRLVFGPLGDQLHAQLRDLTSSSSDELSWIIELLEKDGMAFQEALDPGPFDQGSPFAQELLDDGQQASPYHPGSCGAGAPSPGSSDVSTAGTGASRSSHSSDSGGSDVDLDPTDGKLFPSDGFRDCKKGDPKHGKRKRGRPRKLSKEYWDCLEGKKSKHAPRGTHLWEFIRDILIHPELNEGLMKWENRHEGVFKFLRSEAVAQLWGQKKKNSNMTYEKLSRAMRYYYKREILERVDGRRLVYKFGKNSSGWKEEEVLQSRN
Outline: as §1

CRX = CRX (Homo sapiens, UniProt O43186 1-299); conditions: protein: recombinant; tags: N-terminal GST; dsDNA, one strand shown
Outline: as §1

ETV1 = ETV1 (Homo sapiens, UniProt P50549 1-477); conditions: protein: recombinant; tags: N-terminal GST; dsDNA, one strand shown
Outline: as §1

Sequence of ETV5 (P41161 whole entry): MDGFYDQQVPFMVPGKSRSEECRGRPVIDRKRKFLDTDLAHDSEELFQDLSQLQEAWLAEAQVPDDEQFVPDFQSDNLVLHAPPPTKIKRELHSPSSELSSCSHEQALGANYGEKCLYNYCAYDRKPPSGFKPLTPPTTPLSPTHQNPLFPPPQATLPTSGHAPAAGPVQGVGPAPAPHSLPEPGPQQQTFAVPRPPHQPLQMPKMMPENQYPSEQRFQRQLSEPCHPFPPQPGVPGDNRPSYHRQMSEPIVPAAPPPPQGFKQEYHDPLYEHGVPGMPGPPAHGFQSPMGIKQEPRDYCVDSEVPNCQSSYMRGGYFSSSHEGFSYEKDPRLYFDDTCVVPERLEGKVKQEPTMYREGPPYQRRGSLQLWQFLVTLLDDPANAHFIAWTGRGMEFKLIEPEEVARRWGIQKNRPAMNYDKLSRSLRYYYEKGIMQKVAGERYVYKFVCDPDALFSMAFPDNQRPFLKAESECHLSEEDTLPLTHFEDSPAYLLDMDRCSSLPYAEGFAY
Sequence of ETV1 (P50549 whole entry): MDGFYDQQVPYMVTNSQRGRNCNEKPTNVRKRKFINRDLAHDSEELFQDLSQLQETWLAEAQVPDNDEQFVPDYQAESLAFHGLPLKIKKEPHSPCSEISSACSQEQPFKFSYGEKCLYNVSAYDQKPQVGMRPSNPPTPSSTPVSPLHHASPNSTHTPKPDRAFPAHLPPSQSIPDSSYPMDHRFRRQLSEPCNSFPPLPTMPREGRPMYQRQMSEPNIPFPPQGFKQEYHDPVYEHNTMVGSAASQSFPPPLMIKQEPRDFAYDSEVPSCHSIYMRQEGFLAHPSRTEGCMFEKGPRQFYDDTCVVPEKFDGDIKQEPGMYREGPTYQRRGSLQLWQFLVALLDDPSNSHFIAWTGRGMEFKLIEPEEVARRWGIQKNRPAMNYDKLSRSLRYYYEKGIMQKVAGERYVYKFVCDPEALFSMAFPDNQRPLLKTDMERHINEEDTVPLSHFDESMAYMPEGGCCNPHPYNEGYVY
Sequence of ELF1 (P32519 whole entry): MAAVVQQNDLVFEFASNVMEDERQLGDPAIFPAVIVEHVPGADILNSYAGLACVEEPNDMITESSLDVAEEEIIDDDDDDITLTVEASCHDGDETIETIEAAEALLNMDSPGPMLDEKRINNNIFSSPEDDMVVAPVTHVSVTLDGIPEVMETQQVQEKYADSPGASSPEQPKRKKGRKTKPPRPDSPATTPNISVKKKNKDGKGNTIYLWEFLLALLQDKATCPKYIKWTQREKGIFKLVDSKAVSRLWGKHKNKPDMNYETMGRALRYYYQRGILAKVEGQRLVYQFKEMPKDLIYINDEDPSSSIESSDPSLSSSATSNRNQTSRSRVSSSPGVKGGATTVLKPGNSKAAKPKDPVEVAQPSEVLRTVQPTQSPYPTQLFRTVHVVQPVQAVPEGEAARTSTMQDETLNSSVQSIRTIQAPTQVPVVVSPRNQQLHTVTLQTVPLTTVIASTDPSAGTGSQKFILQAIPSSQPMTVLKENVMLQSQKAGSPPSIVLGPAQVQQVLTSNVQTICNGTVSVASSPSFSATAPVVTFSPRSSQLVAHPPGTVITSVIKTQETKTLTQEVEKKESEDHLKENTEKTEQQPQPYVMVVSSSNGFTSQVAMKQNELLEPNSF
Sequence of HSF1 (Q00613 whole entry): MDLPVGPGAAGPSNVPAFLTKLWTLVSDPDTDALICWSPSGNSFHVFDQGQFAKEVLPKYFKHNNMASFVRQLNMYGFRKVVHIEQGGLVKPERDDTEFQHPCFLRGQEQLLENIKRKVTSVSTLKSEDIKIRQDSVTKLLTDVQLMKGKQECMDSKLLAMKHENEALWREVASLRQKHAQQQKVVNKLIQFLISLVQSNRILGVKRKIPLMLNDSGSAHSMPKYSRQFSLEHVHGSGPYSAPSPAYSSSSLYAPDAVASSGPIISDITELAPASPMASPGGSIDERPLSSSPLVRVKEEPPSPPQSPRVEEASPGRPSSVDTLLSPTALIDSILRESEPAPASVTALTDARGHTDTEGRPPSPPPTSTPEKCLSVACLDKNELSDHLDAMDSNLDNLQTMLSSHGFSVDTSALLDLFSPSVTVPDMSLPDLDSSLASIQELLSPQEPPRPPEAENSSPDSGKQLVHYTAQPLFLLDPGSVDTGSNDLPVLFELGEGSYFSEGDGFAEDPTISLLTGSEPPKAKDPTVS
Sequence of SPIB (Q01892 whole entry): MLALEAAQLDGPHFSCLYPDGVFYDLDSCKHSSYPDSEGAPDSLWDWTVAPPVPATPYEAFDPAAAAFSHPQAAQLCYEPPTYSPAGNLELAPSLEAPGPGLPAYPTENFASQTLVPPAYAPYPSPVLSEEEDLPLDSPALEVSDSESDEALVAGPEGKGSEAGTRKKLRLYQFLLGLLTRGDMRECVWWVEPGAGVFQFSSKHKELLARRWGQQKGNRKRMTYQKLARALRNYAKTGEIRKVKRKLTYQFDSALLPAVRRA
Sequence of CRX (O43186 whole entry): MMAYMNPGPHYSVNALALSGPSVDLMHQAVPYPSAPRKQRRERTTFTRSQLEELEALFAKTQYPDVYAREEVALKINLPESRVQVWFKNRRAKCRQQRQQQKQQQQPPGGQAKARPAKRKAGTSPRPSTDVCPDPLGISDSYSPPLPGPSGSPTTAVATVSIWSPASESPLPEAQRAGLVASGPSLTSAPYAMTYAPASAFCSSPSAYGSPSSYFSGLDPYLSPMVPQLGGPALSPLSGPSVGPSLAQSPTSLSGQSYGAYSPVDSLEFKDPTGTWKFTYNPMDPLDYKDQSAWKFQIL
Sequence of ELF4 (Q99607 whole entry): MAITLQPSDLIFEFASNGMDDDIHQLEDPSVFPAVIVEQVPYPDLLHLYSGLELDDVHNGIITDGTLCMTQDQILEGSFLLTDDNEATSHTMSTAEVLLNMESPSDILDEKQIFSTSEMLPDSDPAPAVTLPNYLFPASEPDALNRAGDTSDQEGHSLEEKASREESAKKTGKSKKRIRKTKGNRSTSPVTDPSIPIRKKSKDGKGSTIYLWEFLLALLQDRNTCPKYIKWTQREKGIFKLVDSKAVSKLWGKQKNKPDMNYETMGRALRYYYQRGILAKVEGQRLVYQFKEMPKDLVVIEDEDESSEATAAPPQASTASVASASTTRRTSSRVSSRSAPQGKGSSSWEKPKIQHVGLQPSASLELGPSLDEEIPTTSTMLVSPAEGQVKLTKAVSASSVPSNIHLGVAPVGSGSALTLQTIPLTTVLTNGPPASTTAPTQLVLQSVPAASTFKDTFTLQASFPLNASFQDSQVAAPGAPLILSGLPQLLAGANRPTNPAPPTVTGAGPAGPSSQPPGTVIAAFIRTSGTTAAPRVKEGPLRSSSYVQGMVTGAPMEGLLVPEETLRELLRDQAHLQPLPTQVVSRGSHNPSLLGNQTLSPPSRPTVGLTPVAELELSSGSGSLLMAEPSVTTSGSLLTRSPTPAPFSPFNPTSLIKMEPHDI

TCCCAC
binding signal (FLI1): 1.31 fold enrichment (6-mer frequency, TF over GST control) | binding signal (ELK1): 1.42 fold enrichment (6-mer frequency, TF over GST control) | binding signal (GABPA): 1.36 fold enrichment (6-mer frequency, TF over GST control) | binding signal (ERG): 1.37 fold enrichment (6-mer frequency, TF over GST control) | binding signal (ELF1): 1.47 fold enrichment (6-mer frequency, TF over GST control) | binding signal (EHF): 1.38 fold enrichment (6-mer frequency, TF over GST control) | binding signal (SPI1): 1.34 fold enrichment (6-mer frequency, TF over GST control) | binding signal (SPIB): 1.26 fold enrichment (6-mer frequency, TF over GST control) | binding signal (ELK3): 1.27 fold enrichment (6-mer frequency, TF over GST control) | binding signal (FEV): 1.38 fold enrichment (6-mer frequency, TF over GST control) | binding signal (ETV5): 1.37 fold enrichment (6-mer frequency, TF over GST control) | binding signal (HSF1): 1.17 fold enrichment (6-mer frequency, TF over GST control) | binding signal (SPIC): 1.17 fold enrichment (6-mer frequency, TF over GST control) | binding signal (ELF4): 1.34 fold enrichment (6-mer frequency, TF over GST control) | binding signal (ELK4): 1.34 fold enrichment (6-mer frequency, TF over GST control) | binding signal (ETV2): 1.12 fold enrichment (6-mer frequency, TF over GST control) | binding signal (ELF3): 1.46 fold enrichment (6-mer frequency, TF over GST control) | binding signal (CRX): 1.34 fold enrichment (6-mer frequency, TF over GST control) | binding signal (ETV1): 1.34 fold enrichment (6-mer frequency, TF over GST control)
